Measurements as given in the supplement of paper PMC4022240.
± gives the standard deviation.

Experiments:
Experiment in all cases: peptide microarray binding signal (635 nm), min-max normalized on array (fraction of array maximum); higher = stronger binding
[1] = target: T1, HaloTag-ATRX ADD domain (163-292)
T1 chain: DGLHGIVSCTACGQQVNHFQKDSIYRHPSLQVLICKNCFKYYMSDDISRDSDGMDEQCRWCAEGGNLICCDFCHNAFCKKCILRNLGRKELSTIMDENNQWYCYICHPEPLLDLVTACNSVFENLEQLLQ
Method in brief: (§1)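 For each library, binding signal was taken as the triplicate-spot mean intensity and then min-max scaled. Spots of histone 13-mer peptide–cellulose conjugates on nitrocellulose, printed in triplicate with a Cy3 tracer, were probed for 1 h at 4°C with either biotin-labelled HaloTag reader fusions (10 nM to 1 μM) and streptavidin-Alexa Fluor 647 or rabbit histone antibodies (1:10,000 to 1:2,000) and anti-rabbit Alexa 647. Readout at 635 nm came from an Axon GenePix 4000B.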

[2] = target: HaloTag-ING2 PHD (mouse Ing2 200-280)
Method in brief: as §1

[3] = target: anti-H3K4me3 antibody ab8580
Method in brief: as §1

[4] = target: anti-H3K9me3 antibody ab8898
Method in brief: as §1

[5] = peptide region: H3 11-23, peptide modifications: H3K14ac H3R17me2s, binder concentration: 1:2,000 dilution
[6] = peptide region: H3 11-23, peptide modifications: H3K14ac H3R17me2s, binder concentration: 1:10,000 dilution
[7] = peptide region: H3 11-23, peptide modifications: H3K14ac H3K18me1, binder concentration: 1:2,000 dilution
[8] = peptide region: H3 11-23, peptide modifications: H3K14ac H3K18me1, binder concentration: 1:10,000 dilution
[9] = peptide region: H3 11-23, peptide modifications: H3K14me1, binder concentration: 1:2,000 dilution
[10] = peptide region: H3 11-23, peptide modifications: H3K14me1, binder concentration: 1:10,000 dilution
[11] = peptide region: H3 5-17, peptide modifications: H3T11ph H3K14me1, binder concentration: 1:2,000 dilution
[12] = peptide region: H3 5-17, peptide modifications: H3T11ph H3K14me1, binder concentration: 1:10,000 dilution
[13] = peptide region: H3 11-23, peptide modifications: H3K14ac H3R17cit, binder concentration: 1:2,000 dilution
[14] = peptide region: H3 11-23, peptide modifications: H3K14ac H3R17cit, binder concentration: 1:10,000 dilution
[15] = peptide region: H3 11-23, peptide modifications: H3K14ac, binder concentration: 1:2,000 dilution
[16] = peptide region: H3 11-23, peptide modifications: H3K14ac, binder concentration: 1:10,000 dilution
[17] = peptide region: H3 5-17, peptide modifications: H3S10ph H3K14me3, binder concentration: 1:2,000 dilution
[18] = peptide region: H3 5-17, peptide modifications: H3S10ph H3K14me3, binder concentration: 1:10,000 dilution
[19] = peptide region: H3 5-17, peptide modifications: H3S10ph H3T11ph, binder concentration: 1:2,000 dilution
[20] = peptide region: H3 5-17, peptide modifications: H3S10ph H3T11ph, binder concentration: 1:10,000 dilution
[21] = peptide region: H3 11-23, peptide modifications: H3K14me1 H3K18ac, binder concentration: 1:2,000 dilution
[22] = peptide region: H3 11-23, peptide modifications: H3K14me1 H3K18ac, binder concentration: 1:10,000 dilution
[23] = peptide region: H3 11-23, peptide modifications: H3K14ac H3R17me1, binder concentration: 1:2,000 dilution
[24] = peptide region: H3 11-23, peptide modifications: H3K14ac H3R17me1, binder concentration: 1:10,000 dilution

TGGKAPRKQLATK [H3 11-23 T G G Kac A P Rme2s K Q L A T K]
peptide microarray binding signal ([1]; peptide region: H3 11-23, peptide modifications: H3K14ac H3R17me2s, binder concentration: 50 nM): 0.00621 ± 0.00011
peptide microarray binding signal ([1]; peptide region: H3 11-23, peptide modifications: H3K14ac H3R17me2s, binder concentration: 500 nM): 0.0112 ± 0.00066
peptide microarray binding signal ([2]; peptide region: H3 11-23, peptide modifications: H3K14ac H3R17me2s, binder concentration: 10 nM): 0.0167 ± 0.00051
peptide microarray binding signal ([2]; peptide region: H3 11-23, peptide modifications: H3K14ac H3R17me2s, binder concentration: 100 nM): 0.02487 ± 0.00023
peptide microarray binding signal [3, 5]: 0.00702 ± 0.00068
peptide microarray binding signal [3, 6]: 0.00628 ± 0.00011
peptide microarray binding signal [4, 5]: 0.00362 ± 0.00034
peptide microarray binding signal [4, 6]: 0.00219 ± 3.5e-05

TGGKAPRKQLATK [H3 11-23 T G G Kac A P R Kme Q L A T K]
peptide microarray binding signal ([1]; peptide region: H3 11-23, peptide modifications: H3K14ac H3K18me1, binder concentration: 50 nM): 0.00759 ± 8.2e-05
peptide microarray binding signal ([1]; peptide region: H3 11-23, peptide modifications: H3K14ac H3K18me1, binder concentration: 500 nM): 0.012 ± 0.00073
peptide microarray binding signal ([2]; peptide region: H3 11-23, peptide modifications: H3K14ac H3K18me1, binder concentration: 10 nM): 0.0187 ± 0.0021
peptide microarray binding signal ([2]; peptide region: H3 11-23, peptide modifications: H3K14ac H3K18me1, binder concentration: 100 nM): 0.0405 ± 0.011
peptide microarray binding signal [3, 7]: 0.0114 ± 0.0027
peptide microarray binding signal [3, 8]: 0.00725 ± 0.00036
peptide microarray binding signal [4, 7]: 0.00275 ± 0.00016
peptide microarray binding signal [4, 8]: 0.00219 ± 0.0001

TGGKAPRKQLATK [H3 11-23 T G G Kme A P R K Q L A T K]
peptide microarray binding signal ([1]; peptide region: H3 11-23, peptide modifications: H3K14me1, binder concentration: 50 nM): 0.00646 ± 0.00024
peptide microarray binding signal ([1]; peptide region: H3 11-23, peptide modifications: H3K14me1, binder concentration: 500 nM): 0.0181 ± 0.002
peptide microarray binding signal ([2]; peptide region: H3 11-23, peptide modifications: H3K14me1, binder concentration: 10 nM): 0.00567 ± 0.00017
peptide microarray binding signal ([2]; peptide region: H3 11-23, peptide modifications: H3K14me1, binder concentration: 100 nM): 0.0256 ± 0.0033
peptide microarray binding signal [3, 9]: 0.0023 ± 0.00025
peptide microarray binding signal [3, 10]: 0.00108
peptide microarray binding signal [4, 9]: 0.004 ± 0.00032
peptide microarray binding signal [4, 10]: 0.00346 ± 0.00012

QTARKSTGGKAPR [H3 5-17 Q T A R K S Tph G G Kme A P R]
peptide microarray binding signal ([1]; peptide region: H3 5-17, peptide modifications: H3T11ph H3K14me1, binder concentration: 50 nM): 0.00301 ± 0.00011
peptide microarray binding signal ([1]; peptide region: H3 5-17, peptide modifications: H3T11ph H3K14me1, binder concentration: 500 nM): 0.00562 ± 0.00013
peptide microarray binding signal ([2]; peptide region: H3 5-17, peptide modifications: H3T11ph H3K14me1, binder concentration: 10 nM): 0.00466 ± 0.00013
peptide microarray binding signal ([2]; peptide region: H3 5-17, peptide modifications: H3T11ph H3K14me1, binder concentration: 100 nM): 0.00496 ± 0.00066
peptide microarray binding signal [3, 11]: 0.00106 ± 2.3e-05
peptide microarray binding signal [3, 12]: 0.0012 ± 3.2e-05
peptide microarray binding signal [4, 11]: 0.00112 ± 2.3e-05
peptide microarray binding signal [4, 12]: 0.000807

TGGKAPRKQLATK [H3 11-23 T G G Kac A P Rcit K Q L A T K]
peptide microarray binding signal ([1]; peptide region: H3 11-23, peptide modifications: H3K14ac H3R17cit, binder concentration: 50 nM): 0.00671 ± 0.00027
peptide microarray binding signal ([1]; peptide region: H3 11-23, peptide modifications: H3K14ac H3R17cit, binder concentration: 500 nM): 0.013 ± 0.00041
peptide microarray binding signal ([2]; peptide region: H3 11-23, peptide modifications: H3K14ac H3R17cit, binder concentration: 10 nM): 0.018 ± 0.0015
peptide microarray binding signal ([2]; peptide region: H3 11-23, peptide modifications: H3K14ac H3R17cit, binder concentration: 100 nM): 0.0345 ± 0.0076
peptide microarray binding signal [3, 13]: 0.00517 ± 0.00085
peptide microarray binding signal [3, 14]: 0.00297 ± 0.00013
peptide microarray binding signal [4, 13]: 0.00171 ± 5.6e-05
peptide microarray binding signal [4, 14]: 0.00127 ± 1.3e-05

TGGKAPRKQLATK [H3 11-23 T G G Kac A P R K Q L A T K]
peptide microarray binding signal ([1]; peptide region: H3 11-23, peptide modifications: H3K14ac, binder concentration: 50 nM): 0.0069 ± 0.00019
peptide microarray binding signal ([1]; peptide region: H3 11-23, peptide modifications: H3K14ac, binder concentration: 500 nM): 0.032 ± 0.0024
peptide microarray binding signal ([2]; peptide region: H3 11-23, peptide modifications: H3K14ac, binder concentration: 10 nM): 0.0291 ± 0.0036
peptide microarray binding signal ([2]; peptide region: H3 11-23, peptide modifications: H3K14ac, binder concentration: 100 nM): 0.0427 ± 0.0088
peptide microarray binding signal [3, 15]: 0.00429 ± 0.00017
peptide microarray binding signal [3, 16]: 0.00314 ± 0.00047
peptide microarray binding signal [4, 15]: 0.00606 ± 0.00038
peptide microarray binding signal [4, 16]: 0.00392 ± 0.00032

QTARKSTGGKAPR [H3 5-17 Q T A R K Sph T G G Kme3 A P R]
peptide microarray binding signal ([1]; peptide region: H3 5-17, peptide modifications: H3S10ph H3K14me3, binder concentration: 50 nM): 0.005486 ± 5.1e-05
peptide microarray binding signal ([1]; peptide region: H3 5-17, peptide modifications: H3S10ph H3K14me3, binder concentration: 500 nM): 0.0236 ± 0.0018
peptide microarray binding signal ([2]; peptide region: H3 5-17, peptide modifications: H3S10ph H3K14me3, binder concentration: 10 nM): 0.0113 ± 0.0025
peptide microarray binding signal ([2]; peptide region: H3 5-17, peptide modifications: H3S10ph H3K14me3, binder concentration: 100 nM): 0.014 ± 0.0073
peptide microarray binding signal [3, 17]: 0.0516 ± 0.0021
peptide microarray binding signal [3, 18]: 0.0433 ± 0.025
peptide microarray binding signal [4, 17]: 0.132 ± 0.038
peptide microarray binding signal [4, 18]: 0.0759 ± 0.013

QTARKSTGGKAPR [H3 5-17 Q T A R K Sph Tph G G K A P R]
peptide microarray binding signal ([1]; peptide region: H3 5-17, peptide modifications: H3S10ph H3T11ph, binder concentration: 50 nM): 0.00295 ± 9.8e-05
peptide microarray binding signal ([1]; peptide region: H3 5-17, peptide modifications: H3S10ph H3T11ph, binder concentration: 500 nM): 0.00695 ± 0.00038
peptide microarray binding signal ([2]; peptide region: H3 5-17, peptide modifications: H3S10ph H3T11ph, binder concentration: 10 nM): 0.00346 ± 9.7e-05
peptide microarray binding signal ([2]; peptide region: H3 5-17, peptide modifications: H3S10ph H3T11ph, binder concentration: 100 nM): 0.016 ± 0.0014
peptide microarray binding signal [3, 19]: 0.000302 ± 3.1e-06
peptide microarray binding signal [3, 20]: 0.000285 ± 3.1e-06
peptide microarray binding signal [4, 19]: 0.00107 ± 0.00014
peptide microarray binding signal [4, 20]: 0.000461 ± 8.7e-06

TGGKAPRKQLATK [H3 11-23 T G G Kme A P R Kac Q L A T K]
peptide microarray binding signal ([1]; peptide region: H3 11-23, peptide modifications: H3K14me1 H3K18ac, binder concentration: 50 nM): 0.00715 ± 0.00026
peptide microarray binding signal ([1]; peptide region: H3 11-23, peptide modifications: H3K14me1 H3K18ac, binder concentration: 500 nM): 0.014 ± 0.00051
peptide microarray binding signal ([2]; peptide region: H3 11-23, peptide modifications: H3K14me1 H3K18ac, binder concentration: 10 nM): 0.014 ± 0.0016
peptide microarray binding signal ([2]; peptide region: H3 11-23, peptide modifications: H3K14me1 H3K18ac, binder concentration: 100 nM): 0.0363 ± 0.0088
peptide microarray binding signal [3, 21]: 0.007 ± 0.001
peptide microarray binding signal [3, 22]: 0.00331 ± 0.0003
peptide microarray binding signal [4, 21]: 0.00159 ± 1.9e-05
peptide microarray binding signal [4, 22]: 0.00127 ± 3.4e-05

TGGKAPRKQLATK [H3 11-23 T G G Kac A P Rme K Q L A T K]
peptide microarray binding signal ([1]; peptide region: H3 11-23, peptide modifications: H3K14ac H3R17me1, binder concentration: 50 nM): 0.0113 ± 0.0011
peptide microarray binding signal ([1]; peptide region: H3 11-23, peptide modifications: H3K14ac H3R17me1, binder concentration: 500 nM): 0.0152 ± 0.00047
peptide microarray binding signal ([2]; peptide region: H3 11-23, peptide modifications: H3K14ac H3R17me1, binder concentration: 10 nM): 0.0182 ± 0.0058
peptide microarray binding signal ([2]; peptide region: H3 11-23, peptide modifications: H3K14ac H3R17me1, binder concentration: 100 nM): 0.0339 ± 0.014
peptide microarray binding signal [3, 23]: 0.00517 ± 0.00077
peptide microarray binding signal [3, 24]: 0.00719 ± 0.0015
peptide microarray binding signal [4, 23]: 0.00569 ± 0.00047
peptide microarray binding signal [4, 24]: 0.00404 ± 0.00028
